In PubChem BioAssay (EPA / NIEHS) one finds outcome and AC50 data, which are given here for 36 compounds.

Values joined by “and” are separate entries in the source; they are usually repeats but may differ in a detail not shown here. Equal values may be shown once. Records with an inconclusive call do not appear. The source holds several records for some structures; these can differ, active in one and inactive in another. Active and inactive are the calls of the source. The calls were made as follows: active = hit-call score of the fitted dose curve at least 0.9, where 1 is the maximum; inconclusive = response in the unintended direction; inactive = score below 0.9.

Sequence of Cellular tumor antigen p53 (Homo sapiens) (P04637 whole entry, looked up, the tested form may be a part): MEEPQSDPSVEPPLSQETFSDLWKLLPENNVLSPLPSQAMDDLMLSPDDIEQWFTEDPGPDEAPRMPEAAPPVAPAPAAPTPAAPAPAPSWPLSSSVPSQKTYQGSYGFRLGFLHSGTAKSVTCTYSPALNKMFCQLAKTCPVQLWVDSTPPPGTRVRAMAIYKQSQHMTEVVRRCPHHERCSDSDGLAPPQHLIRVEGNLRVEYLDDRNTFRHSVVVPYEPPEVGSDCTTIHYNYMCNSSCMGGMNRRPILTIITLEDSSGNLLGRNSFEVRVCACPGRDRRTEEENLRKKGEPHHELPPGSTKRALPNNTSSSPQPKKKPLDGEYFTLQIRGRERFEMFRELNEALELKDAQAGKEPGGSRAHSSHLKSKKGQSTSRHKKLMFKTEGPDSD

This experiment concerns the target Cellular tumor antigen p53 (Homo sapiens) (UniProt P04637). Kind of experiment: TOX21_p53_BLA_p2_ratio: Tox21 HCT-116 p53 Agonism Beta-lactamase Assay, Ratio, Phase 2 (AID 2283592). The text has this:
TOX21_p53_BLA_p2 is a cell-based, single-readout assay that uses HCT116, a human intestinal cell line, […] in a 1536-well plate.TOX21_p53_BLA_p2_ratio is an assay readout measuring reporter gene via receptor activity and designed using inducible reporter (beta lactamase induction) detected with GAL4 b-lactamase reporter gene. The signal is derived from the ratio of cleaved (ch2) to uncleaved (ch1) reporter gene substrate used as the measure of target activity.Data from the assay component TOX21_p53_BLA_p2_ratio was analyzed into 1 assay endpoint. This assay endpoint, TOX21_p53_BLA_p2_ratio, was analyzed in the positive analysis fitting direction relative to DMSO as the negative control and baseline of activity. Using a type of inducible reporter, gain-of-signal activity can be used to understand changes in the reporter gene as they relate to the gene TP53. Furthermore, this assay endpoint can be referred to as a primary readout, because this assay has produced multiple assay endpoints and this ratio serves a reporter gene function to understand target activity. To generalize the intended target to other relatable targets, this assay endpoint is annotated to the DNA binding intended target family, where the subfamily is tumor suppressor.
Thawing Method: Place 14 mL of pre-warmed thaw medium into a 15 mL of conical tub. Remove the vial of cells to be thawed from liquid nitrogen and thaw rapidly by placing at 37C in a water bath with gentle agitation for 1-2 minutes. Decontaminate the vial by wiping with 70% ethanol before opening in a biological safety cabinet. Transfer the vial contents drop-wise into 14 mL of thaw medium in a sterile 15-mL conical tub. Centrifuge cells at 900 rpm for 4 minutes and resuspend in thaw medium. Transfer contents to the T75 tissue culture flask containing Thaw Medium and place flask in a humidified 37C/5% CO2 incubator. Switch to growth medium at first passage.Propagation Method: Aspirate medium, rinse once in DPBS, add 0.25% Trypsin/EDTA and swirl to coat the cell evenly. Add an equal volume of Growth Medium to inactivate Trypsin after 2-3 minutes incubation at 37C. Centrifuge cells at 900 rpm for 4 minutes and resuspend in growth medium. Cell should be passage or fed at least twice a week.Assay Protocol: Harvest cells from culture in growth medium and resuspend in assay medium. 2.2 Dispense 4000 cells/5 uL/well into 1536-well black/clear bottom plates using a Multidrop dispenser. After the cells were incubated at 37C for 5 hours, 23 nL of compounds dissolved in DMSO were transferred to the assay plate by a PinTool resulting in a 217-fold dilution. Incubate the plates for 16 hours at 37C, 5% CO2. Add 1 uL of 6X LiveBLAzer FRET B/G (CCF4-AM) Substrate Mixture to each well using a BioRAPTR dispenser and incubate the plates at room temperature for 2 hours. Measure fluorescence intensity at 460 and 530 nm emission and 405 nm excitation by an Envision detector. Data is expressed as the ratio of 460nm/530nm emissions. Add 4 uL of Cell-titer Glo to each well using BioRAPTR and incubate the plates at room temperature for 2 hours. Measure fluorescence intensity by a VewLux plate reader.
Regarding `CCCOC(=O)NCCCN(C)C`, the result was inactive. Broadly, the AC50 is the midpoint of the concentration-response curve, whichever way the signal moves. On to `O=C(O)C1(C(=O)Nc2ccc(Cl)cc2Cl)CC1`, for which the AC50 is 18.6 µM (active). Take `N[C@@H](Cc1cc(I)c(Oc2ccc(O)c(I)c2)c(I)c1)C(=O)O`: the outcome was inactive and the AC50 is 33.6 µM (active). On to `COC(=O)c1ccc(I)cc1S(=O)(=O)NC(=O)Nc1nc(C)nc(OC)n1`, for which the result was inactive.

Regarding `CC(=O)S[C@@H]1CC2=CC(=O)CC[C@]2(C)[C@H]2CC[C@@]3(C)[C@@H](CC[C@@]34CCC(=O)O4)[C@H]12`, the outcome was inactive and the AC50 is 15.8 µM (active). With `COCCO`, the result was inactive. In the case of `CCOC(=O)C(C)Oc1ccc(Oc2nc3ccc(Cl)cc3o2)cc1` (stereo not given), the outcome was inactive. Same read-out and setting: next, `CC(=O)[C@H]1CC[C@H]2[C@@H]3CCC4=CC(=O)CC[C@]4(C)[C@H]3CC[C@]12C`: “inactive”; `c1ccc(Nc2ccccc2)cc1`: “inactive”.

In the case of `CCOC(=O)c1ccc(O)cc1`, the result was inactive. As to `CCCN(CCC)c1c([N+](=O)[O-])cc(C(F)(F)F)c(N)c1[N+](=O)[O-]`, the AC50 is 37.8 µM (active).

`CCCN(CCC)C(=O)SCC`: the outcome was inactive. Same read-out and setting: next, `C#C[C@]1(O)CC[C@H]2[C@@H]3CCC4=CC(=O)CC[C@@H]4[C@H]3CC[C@@]21CC`: “inactive”. Take `Oc1ccc(C(c2ccc(O)cc2)C(Cl)(Cl)Cl)cc1`: the AC50 was 72.9 µM (active) and 69.1 µM (active). Regarding `COC(=O)CSc1cc(N=c2sc(=O)n3n2CCCC3)c(F)cc1Cl`, the outcome was inactive. The same measure, in the same setting: next, `CCN(Cc1c(F)cccc1Cl)c1c([N+](=O)[O-])cc(C(F)(F)F)cc1[N+](=O)[O-]`: “inactive”.

With `CC(C)(c1ccc(O)cc1)c1ccc(O)cc1`, the result was inactive and the AC50 is 85.6 µM (active).

In the case of `Cc1nn(C)c(Oc2ccccc2)c1C=NOCc1ccc(C(=O)OC(C)(C)C)cc1`, the AC50 was 0.0043 µM (active). The same measure, in the same setting: next, `O=C(Nc1ccc([N+](=O)[O-])cc1Cl)c1cc(Cl)ccc1O`: 234 nM (active) and 140 nM (active). In the case of `CCCCC(CC)COC(=O)c1ccccc1C(=O)O` (stereo not given), the result was inactive.

With `CSC(=O)c1cccc2nnsc12`, the outcome was inactive. Same read-out and setting: then `CCC(C)OC(=O)N1CCCCC1CCO` (stereo not given), with “inactive”; and `CCNc1nc(N)nc(Cl)n1`, with “inactive”; and `CN(C)C(=O)Nc1ccc(Cl)c(Cl)c1`, with “inactive”. For the compound `O=C(c1ccc(O)cc1O)c1ccc(O)cc1O`, the AC50 is 73.1 µM (active) and the result was inactive. As for `C[C@]12CC[C@@H]3c4ccc(O)cc4C[C@@H](CCCCCCCCCS(=O)CCCC(F)(F)C(F)(F)F)[C@H]3[C@@H]1CC[C@@H]2O` (stereo not given in full), the result was inactive. Still for that read-out and setting: then `CC(C)CCCCCCc1ccc(O)cc1`, with “inactive”; and `OB(O)O`, with “inactive”. As for `CC(C)(C)[C@@H](O)[C@@H](Cc1ccc(Cl)cc1)n1cncn1`, the outcome was inactive. Same read-out and setting: next, `CC1(C)C(C=C(Cl)Cl)C1C(=O)OCc1cccc(Oc2ccccc2)c1` (stereo not given): “inactive”; `O=C(O)c1ccccc1`: “inactive”; `CCCCC(CC)CN1C(=O)C2C3C=CC(C3)C2C1=O` (stereo not given): “inactive”.

For the compound `COc1nc(C)nc(NC(=O)NS(=O)(=O)c2ccccc2OCCCl)n1`, the result was inactive. For the compound `CCOC(=O)NCCOc1ccc(Oc2ccccc2)cc1`, the AC50 was 38.1 µM (active). With `CCOC(=O)COc1cc(-n2ncc(C(F)(F)F)c(C)c2=O)c(F)cc1Cl`, the outcome was inactive.

`CCCCCCC(C)OC(=O)COc1nc(F)c(Cl)c(N)c1Cl` (stereo not given): the AC50 is 82.3 µM (active).
